Source: PubChem BioAssay AID934 (National Center for Advancing Translational Sciences (NCATS), 2007)
Inconclusive results are not listed. Where a call stands in place of a potency, no number is given. Calls of active or inactive are those of the source. The call rests on the fitted dose curve; in most records, active means well fitted activation curve with a large enough effect; inconclusive means small, poorly fitted or top-dose-only effect; inactive means flat fitted curve, though single readings scatter.

Test: Parental Cell Counter Screen for Stat Signaling Pathway Assay
Conditions: ME-180 (cervical carcinoma) parental cells, blue fluorescence artefact counter-screen; series mostly up to 38.3 µM
Text: NIH Molecular Libraries Screening Centers Network [MLSCN] NIH Chemical Genomics Center [NCGC] MLSCN Grant: None NCGC Assay Overview: This assay is a counter screen for the Stat signaling pathway assay (PubChem AID 446). The Stat assay is cell-based and measures Interleukin 6 (IL-6) mediated modulation of a beta-lactamase reporter gene controlled by a STAT inducible element (SIE-bla cells, Invitrogen). IL-6 is a cytokine that signals via the JAK/STAT pathway and is implicated in cancer and inflammation. […] Compounds active in the parental ME-180 cells are likely fluorescent.
NCGC Assay Protocol Summary: Cells were trypsinized, washed in assay medium (AM, OPTI MEM with 0.5% fetal bovine serum, 0.1 mM nonessential amino acids, 1 mM sodium pyruvate, 10mM HEPES pH 7.3, 100U/ml penicillin, and 100 ug/ml streptomycin) and suspended at […] in AM. Approximately 2500 cells in 5 uL/well was dispensed into 1536-well plates and the cells were incubated overnight at 37 C. 23 nL of compound were delivered by a pin tool and 1 uL of IL-6 (40 pM final concentration in AM) was added. After plates were incubated at 37 C for 5 hrs, 1uL of detector mix (LiveBLAzerTM, Invitrogen) was added, the plates incubated at room temperature for 2.5 hrs, and fluorescence intensity at 460 and 530 nm emissions was measured at 405 nm excitation by an Envision (Perkin Elmer).

| SMILES | Potency |
| --- | --- |
| COc1cccc2c1C(=O)c1c(O)c3c(c(O)c1C2=O)C[C@](O)(C(=O)CO)C[C@H]3O[C@@H]1C[C@H](N)[C@H](O)[C@H](C)O1 | inactive |
| OC[C@@H]1CCC[C@H](n2cnc3c(=S)nc[nH]c32)O1 | inactive |
| CC[C@@H]1CN2CCc3cc(OC)c(OC)cc3[C@H]2C[C@@H]1C[C@@H]1NCCc2cc(OC)c(OC)cc21 | inactive |
| CCOC(=O)CCc1c(C)c(C#N)c2[nH]c3ccccc3n2c1=O | inactive |
| COc1ccc(C(=O)CCN(C)C)c2ccccc12 | inactive |
| COc1cc2nc(-c3ccccc3)nc(N3CCCC3)c2cc1OC | inactive |
| CC1CCN(c2oc(-c3ccccc3Cl)nc2C#N)CC1 | inactive |
| Nc1ncnc2c1ncn2[C@@H]1O[C@@H](CO)[C@H](O)[C@@H]1O | inactive |
| O=C(Oc1oc(-c2ccco2)nc1C=Nc1ccccc1)c1ccoc1 | inactive |
| CN(C)CCCn1c2c3ccccc3ccc2c2oc(=O)c3ccccc3c21 | 12.6 µM (active) |
| O=c1c(O)c(-c2ccc(O)c(O)c2)oc2cc(O)cc(O)c12 | inactive |
| C[n+]1cc2c3c(ccc2c2ccc4cc5c(cc4c21)OCO5)OCO3 | 10 µM (active) |
| OC[C@@H]1O[C@@H](n2cnc3c(SCc4ccccc4)ncnc32)[C@@H](O)[C@H]1O | inactive |
| C=CCn1c(SCC(=O)c2ccc(NS(=O)(=O)c3ccccc3)cc2)nnc1-c1cccs1 | inactive |
| Cc1ccc(S(=O)(=O)N2CCN(c3nc(C(C)C)c4c(c3C#N)CC(C)(C)OC4)CC2)cc1 | inactive |
| N=C(N)SCc1cccc2c(=O)cc(-c3ccccc3)oc12 | inactive |
| COc1c2c(nc3ccccc13)O[C@@H]([C@@](C)(O)CO)C2 | inactive |
| CCc1cc2c(=O)c(-c3nc4ccccc4[nH]3)coc2cc1OC(=O)N1CCOCC1 | 12.6 µM (active) |
| CC(C)C[C@H]1C(=O)N2CCC[C@H]2[C@]2(O)O[C@](NC(=O)[C@@H]3C=C4c5cccc6[nH]c(Br)c(c56)CC4N(C)C3)(C(C)C)C(=O)N12 (stereo not given in full) | inactive |
| CC(=O)Oc1ccc(C(c2ccc(OC(C)=O)cc2)c2ccccn2)cc1 | inactive |

| SMILES | Potency |
| --- | --- |
| Cc1ccc(CNC(=O)c2cc3c(=O)n4ccccc4nc3n(CC3CCCO3)c2=N)cc1 (stereo not given) | 10 µM (active) |
| CC(C)(C)C1CCC2(CC1)C(C#N)=C(SCC(=O)Nc1ccccc1)NC(=O)C2C#N (stereo not given) | inactive |
| CCC(=O)Nc1nc(C)c(Oc2ccccc2)c(=O)[nH]1 | inactive |
| CN(C)S(=O)(=O)c1ccc2c(c1)/C(=C/c1cc3c([nH]1)CCCC3)C(=O)N2 | inactive |
| CCCCSc1nc(N)c(C#N)c(-c2cccs2)c1C#N | inactive |
| CCSc1nc(N)c(C#N)c(-c2ccccc2Cl)c1C#N | inactive |
| CC(C)(C)c1nnc2sc(SCC(=O)c3ccccc3)nn2c1=O | inactive |
| Cc1oc2cc(O)cc(C)c2c(=O)c1-c1cnn(-c2ccccc2)c1 | inactive |
| ClC(Br)=C(n1cnc2ccccc21)n1cnc2ccccc21 | inactive |
| CC(C)N1CC=C2C(C#N)=C(N)C(C#N)(C#N)C(c3ccccc3)C2C1 (stereo not given) | 5.01 µM (active) |
| CCNC(=O)c1cc2c(=O)n3cccc(C)c3nc2n(CCc2ccccc2)c1=N | 12.6 µM (active) |
| Cn1c(N2CCN(c3ccccn3)CC2)nc2c1c(=O)n(Cc1ccc(Cl)cc1)c(=O)n2C | inactive |
| Nc1ncnc2c1ncn2[C@@H]1O[C@H](COP(=O)(O)O)[C@@H](O)[C@@H]1O | inactive |
| CCN(CC)CCN1C(=O)c2cccc3cc(N)cc(c23)C1=O | inactive |
| Fc1ccc2[nH]c3c(N4CCN(Cc5ccc6c(c5)OCO6)CC4)ncnc3c2c1 | inactive |
| Cn1c(N2CCOCC2)nc2c1c(=O)n(Cc1ccc(Cl)c(Cl)c1)c(=O)n2C | inactive |
| Nc1ncnc2c1ncn2[C@@H]1O[C@H](CO)[C@@H](O)[C@H]1O | inactive |
| Clc1ccc(-c2nnc3sc(Cc4cccs4)nn23)cc1 | inactive |
| C=C1C(=O)O[C@@H]2[C@@H]1CC/C(C)=C\CC[C@@]1(C)O[C@H]21 | inactive |
| O=c1c(O)c(-c2ccc(O)cc2)oc2cc(O)ccc12 | inactive |
